Measurements reported in PubChem BioAssay (NCATS).
Records with an inconclusive call do not appear. Active and inactive are the calls of the source. Unless noted, the call rests on the fitted dose curve; in most records, active means well fitted curve in the direction sought with a large enough effect; inconclusive means small, poorly fitted or top-dose-only effect, or another doubt; inactive means no such curve, though single readings can be large; an effect the other way counts as inactive or inconclusive.

What was measured:
[1] = Stat Signaling Pathway (AID 446; active means well fitted curve in either direction with a large enough effect, not every such curve was filed as active;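 further: ME-180 cervical cancer cells given 40 pM IL-6 alongside compound; SIE-controlled beta-lactamase reporter measured as 460/530 nm FRET emission ratio; on the % scale 0 is the no-effect control and ±100 the full control effect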)
Outline: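 Reporter line: ME-180 cervical carcinoma, SIE-beta-lactamase. Treatment: compound with 40 pM IL-6, 5 hrs, 37 C, in low-serum OPTI-MEM with 10 mM HEPES pH 7.3. Detection: 460/530 nm fluorescence.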

[2] = biological target: Mitogen-activated protein kinase 10 (Mus musculus) (UniProt Q61831); assay: JNK3 AlphaScreen Assay (AID 530; active means well fitted curve in either direction with a large enough effect, not every such curve was filed as active;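 further: kinase came from lysate of stimulated human HepG2 cells; signal reports phosphorylation of biotinylated GST-cJun 1-79 at Ser73 with 10 µM ATP; on the % scale 0 is the no-effect control and ±100 the full control effect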)
Outline: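 Compound titrations were preincubated 15 minutes at room temperature with substrate, antibody and pre-activated JNK3-containing HepG2 lysate. Reactions were started with 10 uM ATP and stopped with EDTA-containing bead buffer for AlphaScreen detection.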

[3] = qHTS Assay for Lipid Storage Modulators (AID 1519; calls by dose curve; on activity change, negative = inhibition: on the % scale 0 is the no-effect control and ±100 the full control effect); settings: Drosophila S3 cells, BODIPY lipid droplet/cell ratio, laser cytometry, cells loaded with oleic acid
Outline: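 Cells seeded at 5,000 per well were treated with compounds over a concentration series and loaded with oleic acid (400 uM, as added). Lipid droplet fluorescence (488 nm excitation, 500-530 nm channel) was read by laser-scanning cytometry and normalized to 20 uM Triacsin C.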

[4] = biological target: ATP-dependent 6-phosphofructokinase (Trypanosoma brucei brucei) (UniProt O15648); assay: qHTS Assay to Find Inhibitors of T. brucei phosphofructokinase: hit validation (AID 492961);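 further: luminescence reports ADP formed as PFK phosphorylates fructose-6-phosphate with ATP; on the % scale 0 is the no-effect control and ±100 the full control effect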
Chain of ATP-dependent 6-phosphofructokinase (Trypanosoma brucei brucei) (O15648 whole entry, looked up): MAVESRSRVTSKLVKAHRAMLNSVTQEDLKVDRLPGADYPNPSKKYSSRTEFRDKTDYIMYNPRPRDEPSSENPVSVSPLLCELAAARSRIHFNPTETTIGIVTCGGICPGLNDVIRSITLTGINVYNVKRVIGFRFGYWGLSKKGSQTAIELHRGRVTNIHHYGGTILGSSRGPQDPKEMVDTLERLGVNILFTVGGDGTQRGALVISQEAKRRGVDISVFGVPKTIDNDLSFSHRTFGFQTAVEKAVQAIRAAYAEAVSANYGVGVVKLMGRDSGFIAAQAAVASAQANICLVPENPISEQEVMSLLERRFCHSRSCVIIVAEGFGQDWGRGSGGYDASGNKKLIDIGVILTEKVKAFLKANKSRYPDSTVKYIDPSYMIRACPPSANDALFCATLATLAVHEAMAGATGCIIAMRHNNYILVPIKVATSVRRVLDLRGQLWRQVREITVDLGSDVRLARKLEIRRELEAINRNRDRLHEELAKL
Outline: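 ADP-Glo luminescence read-out of ADP formed by 1.25 nM PFK from 0.1 mM ATP and 0.5 mM F6P (TEA pH 8.0, 45 min, RT). Compounds titrated; activity normalized to no-enzyme and full-enzyme controls.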

[5] = biological target: Luciferin 4-monooxygenase (Photinus pyralis) (UniProt P08659); assay: Biochemical firefly luciferase enzyme assay for NPC (AID 624030);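 further: purified P. pyralis luciferase at 10 nM with luciferin and ATP substrate; 0% = DMSO and -100% = full luciferase inhibition by PTC124 control; nearly all actives have a fitted effect of over 70% in size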
Chain of Luciferin 4-monooxygenase (Photinus pyralis) (P08659 whole entry, looked up): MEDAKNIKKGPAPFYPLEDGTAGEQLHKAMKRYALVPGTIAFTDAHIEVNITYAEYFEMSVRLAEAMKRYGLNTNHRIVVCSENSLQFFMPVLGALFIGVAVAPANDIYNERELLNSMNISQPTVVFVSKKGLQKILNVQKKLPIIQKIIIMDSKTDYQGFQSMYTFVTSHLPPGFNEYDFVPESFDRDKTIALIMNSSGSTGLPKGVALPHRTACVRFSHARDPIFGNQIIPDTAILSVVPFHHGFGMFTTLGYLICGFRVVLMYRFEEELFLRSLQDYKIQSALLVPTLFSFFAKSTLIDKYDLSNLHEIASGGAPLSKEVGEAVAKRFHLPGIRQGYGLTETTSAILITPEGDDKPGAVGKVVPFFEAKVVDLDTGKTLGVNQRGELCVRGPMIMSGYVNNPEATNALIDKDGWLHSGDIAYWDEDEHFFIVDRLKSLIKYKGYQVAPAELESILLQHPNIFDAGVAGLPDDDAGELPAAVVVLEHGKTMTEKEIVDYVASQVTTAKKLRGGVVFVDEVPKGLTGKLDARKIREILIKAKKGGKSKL
Outline: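 Direct inhibition of firefly luciferase enzyme (10 nM final, 50 mM Tris Acetate) assessed by luminescence within 5 minutes. Percent activity scaled between DMSO and PTC124 positive control, with concentration-effect curves classified by fit quality and response.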

[6] = qHTS profiling for inhibitors of Plasmodium falciparum proliferation (AID 504749);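 further: 0% = DMSO vehicle and full inhibition = artemisinin control; nearly all actives have a fitted effect of over 60% in size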; settings: P. falciparum in erythrocytes, SYBR Green DNA, 72 h
Outline: (§1)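 Infected RBCs, 0.3% parasitemia/2.5% Hct final; cpd 72 h, 37 C, 5% CO2; lysis buffer with saponin/triton/SYBR Green I, o/n RT dark; FI 485/535; norm. to artemisinin (0.29 uM) and DMSO.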

[7] = system: 3D7; assay: as above; settings: P. falciparum in erythrocytes, SYBR Green DNA, 72 h; series mostly up to 12.8 µM
Outline: as §1

[8] = system: C2A; assay: as above; settings: P. falciparum in erythrocytes, SYBR Green DNA, 72 h; series mostly up to 12.8 µM
Outline: as §1

[9] = system: CP217; assay: as above; settings: P. falciparum in erythrocytes, SYBR Green DNA, 72 h; series mostly up to 12.8 µM
Outline: as §1

[10] = system: CP238; assay: as above; settings: P. falciparum in erythrocytes, SYBR Green DNA, 72 h; series mostly up to 12.8 µM
Outline: as §1

[11] = system: CP262; assay: as above; settings: P. falciparum in erythrocytes, SYBR Green DNA, 72 h; series mostly up to 12.8 µM
Outline: as §1

[12] = system: CP269; assay: as above; settings: P. falciparum in erythrocytes, SYBR Green DNA, 72 h; series mostly up to 12.8 µM
Outline: as §1

[13] = system: CP305; assay: as above; settings: P. falciparum in erythrocytes, SYBR Green DNA, 72 h; series mostly up to 12.8 µM
Outline: as §1

[14] = system: CP325; assay: as above; settings: P. falciparum in erythrocytes, SYBR Green DNA, 72 h; series mostly up to 12.8 µM
Outline: as §1

[15] = system: CP329; assay: as above; settings: P. falciparum in erythrocytes, SYBR Green DNA, 72 h; series mostly up to 12.8 µM
Outline: as §1

[16] = system: DIV30; assay: as above; settings: P. falciparum in erythrocytes, SYBR Green DNA, 72 h; series mostly up to 12.8 µM
Outline: as §1

[17] = system: FAB9; assay: as above; settings: P. falciparum in erythrocytes, SYBR Green DNA, 72 h; series mostly up to 12.8 µM
Outline: as §1

[18] = system: PC49; assay: as above; settings: P. falciparum in erythrocytes, SYBR Green DNA, 72 h; series mostly up to 12.8 µM
Outline: as §1

[19] = biological target: 3',5'-cyclic-AMP phosphodiesterase 4B (Homo sapiens) (UniProt Q07343); assay: qHTS Assay for Inhibitors of PDE-IV (AID 607; active means well fitted activation curve with a large enough effect in the main read-out, with a control signal flat, not every such curve was filed as active; further: % of control where 0% means no effect)
Chain of 3',5'-cyclic-AMP phosphodiesterase 4B (Homo sapiens) (Q07343 whole entry, looked up): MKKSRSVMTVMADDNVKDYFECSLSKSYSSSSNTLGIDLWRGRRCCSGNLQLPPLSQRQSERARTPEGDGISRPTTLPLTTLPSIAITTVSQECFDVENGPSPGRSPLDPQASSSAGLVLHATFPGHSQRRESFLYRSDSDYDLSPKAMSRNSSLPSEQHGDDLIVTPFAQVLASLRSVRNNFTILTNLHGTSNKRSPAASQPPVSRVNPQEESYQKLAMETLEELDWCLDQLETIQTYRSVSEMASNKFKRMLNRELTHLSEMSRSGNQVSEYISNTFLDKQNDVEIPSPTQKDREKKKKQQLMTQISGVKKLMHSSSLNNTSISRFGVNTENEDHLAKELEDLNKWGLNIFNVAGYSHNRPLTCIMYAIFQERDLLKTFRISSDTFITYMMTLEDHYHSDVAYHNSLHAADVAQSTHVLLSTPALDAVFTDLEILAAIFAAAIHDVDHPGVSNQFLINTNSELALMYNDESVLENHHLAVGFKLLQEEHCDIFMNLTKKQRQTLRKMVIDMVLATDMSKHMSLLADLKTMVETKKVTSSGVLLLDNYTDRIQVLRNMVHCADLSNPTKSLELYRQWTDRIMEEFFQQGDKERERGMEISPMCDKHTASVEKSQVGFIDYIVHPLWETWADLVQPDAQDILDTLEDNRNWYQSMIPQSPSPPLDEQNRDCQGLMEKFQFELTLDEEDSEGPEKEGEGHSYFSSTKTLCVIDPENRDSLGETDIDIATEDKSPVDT
Outline: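 Cell-based read-out of cAMP via a modified cyclic nucleotide-gated channel and membrane potential dye (535/590 nm) in HEK293 cells expressing PDE4 endogenously. Compounds tested up to 22.9 uM final; 100 uM RO 20-1724 reference.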

[20] = biological target: Ubiquitin carboxyl-terminal hydrolase 1 (Homo sapiens) (UniProt O94782); assay: Inhibitors of USP1/UAF1: Pilot qHTS (AID 504865);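 further: rhodamine fluorescence freed from ubiquitin-rhodamine substrate followed over time; top concentration of the series differs between compounds; on the % scale 0 is the no-effect control and ±100 the full control effect; nearly all actives have a fitted effect of over 35% in size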
Chain of Ubiquitin carboxyl-terminal hydrolase 1 (Homo sapiens) (O94782 whole entry, looked up): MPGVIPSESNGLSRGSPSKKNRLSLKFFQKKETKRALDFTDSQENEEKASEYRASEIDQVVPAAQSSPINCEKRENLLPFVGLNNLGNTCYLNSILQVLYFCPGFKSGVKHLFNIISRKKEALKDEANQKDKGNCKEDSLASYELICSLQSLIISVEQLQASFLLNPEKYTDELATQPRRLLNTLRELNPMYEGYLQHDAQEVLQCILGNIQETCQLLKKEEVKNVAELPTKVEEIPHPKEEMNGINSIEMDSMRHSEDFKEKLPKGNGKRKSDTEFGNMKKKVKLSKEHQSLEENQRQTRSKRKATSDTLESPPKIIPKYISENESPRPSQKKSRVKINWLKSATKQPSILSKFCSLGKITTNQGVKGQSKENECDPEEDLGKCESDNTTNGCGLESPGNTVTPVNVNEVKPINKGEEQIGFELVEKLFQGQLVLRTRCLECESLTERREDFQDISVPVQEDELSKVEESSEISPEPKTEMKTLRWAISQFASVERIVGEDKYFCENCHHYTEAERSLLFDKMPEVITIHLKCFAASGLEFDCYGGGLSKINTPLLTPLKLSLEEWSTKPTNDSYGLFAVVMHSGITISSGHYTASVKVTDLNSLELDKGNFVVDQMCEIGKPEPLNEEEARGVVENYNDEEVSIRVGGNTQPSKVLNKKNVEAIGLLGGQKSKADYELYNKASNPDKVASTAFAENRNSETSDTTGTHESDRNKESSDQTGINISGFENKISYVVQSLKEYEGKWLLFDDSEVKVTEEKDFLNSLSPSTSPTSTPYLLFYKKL
Outline: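 USP1/UAF1 complex at 1 nM preincubated 15 min at room temperature with compound, then Ub-Rho substrate added at 150 nM final. Fluorescence (480/540 nm) read kinetically in 50 mM HEPES pH 7.8, 0.5 mM EDTA, 1 mM TCEP, 0.1 mg/ml BSA, 0.01% Tween-20.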

[21] = measured here: cell count channel max response
[22] = measured here: lipid channel max response
[23] = at 12.8 µM (top of the series), parasite line A
[24] = at 12.8 µM (top of the series), parasite line B
[25] = at 28.7 µM (top of the series), parasite line A
[26] = at 28.7 µM (top of the series), parasite line B

CCC(C)(C)C(=O)O[C@@H]1C[C@H](C)C=C2C=C[C@H](C)[C@@H](CC[C@H]3C[C@@H](O)CC(=O)O3)[C@H]21
-20.7%: max response [3, 22]
-10.9%: max response [3, 21]
inactive: outcome [1] | Potency [2] | activity change, negative = inhibition ([3]; at 25.7 µM (top of the series)) -9.23% | outcome [4] | Potency [5] | activity, negative = inhibition [6, 23] -15.1% | Potency [7] | Potency [8] | Potency [9] | Potency [10] | Potency [11] | Potency [12] | Potency [13] | Potency [14] | Potency [15] | Potency [16] | Potency [17] | Potency [18]

COc1ccccc1OC[C@H](O)CO
inactive: outcome [1] | Potency [2] | outcome [19] | activity change, negative = inhibition ([3]; at 25.7 µM (top of the series)) -4.43% | outcome [4] | Potency [20] | Potency [5] | activity, negative = inhibition [6, 23] 5.68% | activity, negative = inhibition [6, 24] 4.87% | Potency [7] | Potency [8] | Potency [9] | Potency [10] | Potency [11] | Potency [12] | Potency [13] | Potency [14] | Potency [15] | Potency [16] | Potency [17] | Potency [18]
-36%: max response [3, 22]
-24.7%: max response [3, 21]

N[C@H](Cc1cc(I)c(Oc2ccc(O)c(I)c2)c(I)c1)C(=O)O
3.42%: max response [3, 22]
8.52%: max response [3, 21]
inactive: outcome [1] | Potency [2] | outcome [19] | activity change, negative = inhibition ([3]; at 25.7 µM (top of the series)) -1.62%

COc1ccc2c(c1)N(C[C@@H](C)CN(C)C)c1ccccc1S2
inactive: outcome [1] | Potency [2] | outcome [19] | activity change, negative = inhibition ([3]; at 25.7 µM (top of the series)) -4.01% | outcome [4] | Potency [5] | activity, negative = inhibition [6, 23] 2.81% | activity, negative = inhibition [6, 24] -1.87% | Potency [7] | Potency [8] | Potency [9] | Potency [10] | Potency [11] | Potency [12] | Potency [13] | Potency [14] | Potency [15] | Potency [17] | Potency [18]
-9.35%: max response [3, 21]
-12.9%: max response [3, 22]

CC(=O)O[C@H]1C[C@H]2CC[C@@H]3[C@@H](CC[C@]4(C)[C@H](OC(C)=O)[C@H]([N+]5(C)CCCCC5)C[C@@H]34)[C@]2(C)C[C@H]1[N+]1(C)CCCCC1
inactive: outcome [1] | Potency [2] | outcome [19] | activity change, negative = inhibition ([3]; at 25.7 µM (top of the series)) -3.97%
0.133%: max response [3, 21]
-5.07%: max response [3, 22]

COc1cc(OC)c2c(c1Cl)O[C@@]1(C2=O)[C@H](C)CC(=O)C[C@@H]1OC
inactive: outcome [1] | Potency [2] | activity change, negative = inhibition ([3]; at 25.7 µM (top of the series)) -1.85% | Potency [20]
-13.8%: max response [3, 21]
-15.1%: max response [3, 22]

COc1cccc(-c2nc(NCCc3c[nH]c4ccc(OC)cc34)c3ccccc3n2)c1
inactive: Potency [2] | activity change, negative = inhibition ([3]; at 57.5 µM (top of the series)) 5.14%
-17.7%: max response [3, 21]
-5.2%: max response [3, 22]

CC[C@H]1NC(=O)c2cc(S(N)(=O)=O)c(Cl)cc2N1
inactive: outcome [1] | Potency [2] | activity change, negative = inhibition ([3]; at 25.7 µM (top of the series)) -1.77% | outcome [4] | Potency [20] | Potency [5] | activity, negative = inhibition [6, 23] -8.58% | activity, negative = inhibition [6, 24] 18.4% | Potency [7] | Potency [8] | Potency [9] | Potency [10] | Potency [11] | Potency [12] | Potency [13] | Potency [14] | Potency [15] | Potency [16] | Potency [17] | Potency [18]
0.892%: max response [3, 21]
-1.37%: max response [3, 22]

CCO[C@H]1O[C@@H]([C@H](COCc2ccccc2)OCc2ccccc2)[C@@H](OCc2ccccc2)[C@H]1O
inactive: outcome [1] | Potency [2] | outcome [19] | activity change, negative = inhibition ([3]; at 25.7 µM (top of the series)) -6.14% | outcome [4] | Potency [5] | activity, negative = inhibition [6, 24] -27.6% | Potency [7] | Potency [8] | Potency [9] | Potency [10] | Potency [11] | Potency [12] | Potency [13] | Potency [14] | Potency [15] | Potency [17] | Potency [18]
-8.63%: max response [3, 21]
-12.6%: max response [3, 22]

C[C@@H]1O[C@H](O[C@@H]2[C@H](C)O[C@H](O[C@@H]3[C@H](C)O[C@H](O[C@H]4CC[C@]5(C)[C@@H](CC[C@@H]6[C@H]5C[C@@H](O)[C@]5(C)[C@@H](C7=CC(=O)OC7)CC[C@]65O)C4)C[C@@H]3O)C[C@@H]2O)C[C@H](O)[C@@H]1O
1.22%: max response [3, 22]
inactive: Potency [2] | outcome [19] | activity change, negative = inhibition ([3]; at 25.7 µM (top of the series)) 0.916%
2.04%: max response [3, 21]

CCc1c(C)[nH]c2c1C(=O)[C@H](CN1CCOCC1)CC2
-8.85%: max response [3, 21]
-8.65%: max response [3, 22]
inactive: outcome [1] | Potency [2] | outcome [19] | activity change, negative = inhibition ([3]; at 25.7 µM (top of the series)) 0.521% | outcome [4] | Potency [5] | activity, negative = inhibition [6, 23] 13% | activity, negative = inhibition [6, 24] 6.66% | Potency [7] | Potency [8] | Potency [9] | Potency [10] | Potency [11] | Potency [12] | Potency [13] | Potency [14] | Potency [15] | Potency [16] | Potency [17] | Potency [18]

COC(=O)C1=C(C)NC(C)=C(C(=O)OCCN(C)Cc2ccccc2)[C@H]1c1cccc([N+](=O)[O-])c1
-13.6%: max response [3, 22]
-15.5%: max response [3, 21]
inactive: outcome [1] | Potency [2] | outcome [19] | activity change, negative = inhibition ([3]; at 25.7 µM (top of the series)) 0.376%

CC(=O)N[C@H](CC(C)C)C(=O)O
inactive: activity change, negative = inhibition ([3]; at 57.5 µM (top of the series)) 6.38% | outcome [4] | Potency [20] | Potency [5] | activity, negative = inhibition [6, 25] -8.85% | activity, negative = inhibition [6, 26] 9.6% | Potency [7] | Potency [8] | Potency [9] | Potency [10] | Potency [11] | Potency [12] | Potency [13] | Potency [14] | Potency [15] | Potency [16] | Potency [17] | Potency [18]
8.9%: max response [3, 21]
16.6%: max response [3, 22]

CC1(C)OC2CO[C@]3(COS(N)(=O)=O)OC(C)(C)OC3C2O1 (stereo partly specified)
inactive: activity change, negative = inhibition ([3]; at 57.5 µM (top of the series)) -0.118% | outcome [4] | Potency [20] | Potency [5] | activity, negative = inhibition [6, 25] 6.34% | activity, negative = inhibition [6, 26] 12.5% | Potency [7] | Potency [8] | Potency [9] | Potency [10] | Potency [11] | Potency [12] | Potency [13] | Potency [14] | Potency [15] | Potency [16] | Potency [17] | Potency [18]
8.91%: max response [3, 22]
7.1%: max response [3, 21]
